Consider seven compounds from PubChem BioAssay (NCI).

The panel holds about 83,000 compounds, 20% with a hit somewhere; the sample as a whole holds those more often.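 Plates (96-well) were seeded with cells, treated with compound at one concentration, and incubated for 48 hours before percent growth was determined.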 Values without a mark were called inactive. The source made the active and inactive calls. How the source made its calls: active means growth percent below 10; inactive means the rest.

Test systems include NCI-H23 lung; NCI-H226 lung; NCI-H322M lung; HOP-62 NSCLC; NCI-H460 lung; HOP-92 NSCLC; NCI-H522 lung; A549/ATCC NSCLC; 786-0 renal; COLO 205 colon; DU-145 prostate; K-562 leukemia; MALME-3M melanoma; MDA-MB-231 breast; RXF 393 renal; SF-268 CNS; SF-295 CNS; SF-539 CNS; UACC-257 melanoma; M14 melanoma.
Holding throughout (assay): NCI-60 one-dose screen, 48 h (100 = growth as untreated, 0 = no growth, -100 = all killed)
Holding throughout (details): 10 µM unless noted

Consider `CCCCCCNC(=O)Oc1ccc(/C(=C(/C)c2ccc(Cl)cc2)c2ccc(OCCN3CCCCCC3)cc2)cc1`, for which the growth with NCI-H23 lung is 52.2%; with NCI-H226 lung, 83.2%; with NCI-H322M lung, 96.8%; in the experiment on HOP-62 NSCLC it was 76.8%; in the experiment on NCI-H460 lung it was 40.9%; with HOP-92 NSCLC, 83.6%. Further, the growth with NCI-H522 lung is 92.3%; in the experiment with A549/ATCC NSCLC, 74.3%; in the experiment on 786-0 renal, 63.7%; in the experiment with COLO 205 colon, 45.7%; with DU-145 prostate, 86.3%; in the experiment with K-562 leukemia, 8.93% (active). For the same compound, the growth in the experiment with MALME-3M melanoma is 75.4%; in the experiment on MDA-MB-231 breast, 76.1%; with RXF 393 renal, 44.1%; with SF-268 CNS, 77.2%; in the experiment on SF-295 CNS, 70%; in the experiment on SF-539 CNS it was 67%. Also, the growth in the experiment with UACC-257 melanoma is 75.1%; in the experiment with M14 melanoma, 30.9%.
As for `N#Cc1nc(-c2ccc(Cl)cc2)oc1N1CCC(S(=O)(=O)N2CCOCC2)CC1`, the growth in the experiment with NCI-H23 lung is 96.5%; in the experiment on NCI-H226 lung it was 94.6%; with NCI-H322M lung, 92.2%; with HOP-62 NSCLC it was 94.6%; with NCI-H460 lung, 103%; in the experiment with HOP-92 NSCLC, 100%. The growth with NCI-H522 lung is 87.2%; with A549/ATCC NSCLC it was 99.9%; with 786-0 renal it was 93.5%; with COLO 205 colon, 116%; with DU-145 prostate, 105%; with K-562 leukemia it was 101%. The growth was 99.2% in the experiment on MALME-3M melanoma; 94.7% in the experiment with MDA-MB-231 breast; 99.8% in the experiment on RXF 393 renal; 96.6% in the experiment on SF-268 CNS; 102% in the experiment on SF-295 CNS; 93.6% in the experiment on SF-539 CNS. Besides, the growth was 108% in the experiment with UACC-257 melanoma and 107% with M14 melanoma.
Take `O=C(Nc1cc(C(F)(F)F)cc(C(F)(F)F)c1)Nc1ccc2oc(=O)ccc2c1`: the growth in the experiment with NCI-H23 lung is -0.22% (active); with NCI-H226 lung, 18.8%; in the experiment with NCI-H322M lung, 13.4%; with HOP-62 NSCLC it was 23.9%; with NCI-H460 lung, 6.36% (active); with HOP-92 NSCLC, -26.2% (active). In addition, the growth is -13.5% (active) with NCI-H522 lung; 15.2% in the experiment on A549/ATCC NSCLC; 10.6% with 786-0 renal; -12.3% (active) in the experiment with COLO 205 colon; 18.3% with DU-145 prostate; 13.7% in the experiment with K-562 leukemia. Besides, the growth in the experiment on MALME-3M melanoma is -26.4% (active); with MDA-MB-231 breast it was -9.24% (active); with RXF 393 renal, 39.7%; in the experiment on SF-268 CNS, 21.1%; in the experiment with SF-295 CNS, 0.342% (active); with SF-539 CNS, 21.4%. The growth with UACC-257 melanoma is 1.17% (active); with M14 melanoma, 18.1%.
As for `CC(=O)c1cc(C(=O)N2c3ccccc3Sc3ccccc32)n2c1ccc1ccccc12`, the growth with NCI-H23 lung is 79.1%; in the experiment on NCI-H226 lung it was 60.4%; in the experiment on NCI-H322M lung, 89.9%; in the experiment with HOP-62 NSCLC, 56%; with NCI-H460 lung, 37.9%; in the experiment with HOP-92 NSCLC, 85.2%. The growth in the experiment with NCI-H522 lung is -1.14% (active); in the experiment on A549/ATCC NSCLC, 59%; with 786-0 renal, 60.6%; with COLO 205 colon it was 40%; in the experiment on DU-145 prostate, 75%; in the experiment on K-562 leukemia it was 23.6%. For the same compound, the growth in the experiment with MALME-3M melanoma was 62%; with MDA-MB-231 breast it was 97.4%; with RXF 393 renal, 66.9%; in the experiment on SF-268 CNS it was 67.5%; in the experiment on SF-295 CNS, 41%; in the experiment with SF-539 CNS, 69.1%. Moreover, the figures for the growth in the experiment with UACC-257 melanoma and in the experiment with M14 melanoma were 51.8% and 40.8%, respectively.
Regarding `C#CCN(C)CCCOc1ccc(NCc2ccc(/C=C/C(=O)NO)cc2)cc1Cl`, the growth with NCI-H23 lung is -24% (active); in the experiment with NCI-H226 lung it was -11.7% (active); with NCI-H322M lung it was 9.85% (active); in the experiment on HOP-62 NSCLC, 3.99% (active); in the experiment with NCI-H460 lung it was 4.27% (active); with HOP-92 NSCLC, -27.6% (active). Moreover, the growth with NCI-H522 lung was 2.32% (active); in the experiment with A549/ATCC NSCLC, -3.43% (active); with 786-0 renal it was -2.14% (active); in the experiment with COLO 205 colon, -24.4% (active); in the experiment on DU-145 prostate, 13.7%; in the experiment with K-562 leukemia, 15.3%. The growth with MALME-3M melanoma was 4.84% (active); in the experiment with MDA-MB-231 breast, 16.1%; in the experiment on RXF 393 renal, -56.2% (active); in the experiment on SF-268 CNS, 12.9%; with SF-295 CNS, -65.5% (active); in the experiment on SF-539 CNS, -7.77% (active). The growth was 21% in the experiment with UACC-257 melanoma and 0.456% (active) in the experiment on M14 melanoma.
On to `O=S(=O)(NCCCNc1nccc(-c2[nH]c(-c3ccccc3)nc2-c2ccc(F)c(O)c2)n1)c1cccc(F)c1`, for which the growth in the experiment with NCI-H23 lung was 90.4%; with NCI-H226 lung it was 96.7%; with NCI-H322M lung, 103%; in the experiment with HOP-62 NSCLC, 116%; with NCI-H460 lung, 78%; with HOP-92 NSCLC it was 94.6%. The growth in the experiment on NCI-H522 lung was 87.5%; in the experiment with A549/ATCC NSCLC it was 92.4%; with 786-0 renal it was 101%; with COLO 205 colon, 96.3%; with DU-145 prostate, 100%; in the experiment with K-562 leukemia, 49.3%. Moreover, the growth in the experiment with MALME-3M melanoma was -2.58% (active); in the experiment on MDA-MB-231 breast, 79.3%; in the experiment on RXF 393 renal, 100%; with SF-268 CNS it was 103%; in the experiment with SF-295 CNS, 85.2%; in the experiment with SF-539 CNS, 103%. Further, the growth in the experiment with UACC-257 melanoma is 23.4%; in the experiment on M14 melanoma, 29.3%.
On to `C#CCOc1ccccc1C(OC(=O)c1ccccc1)C(=O)NC(C)(C)C(C)(C)C` (stereo not given), for which the growth in the experiment with NCI-H23 lung was 82.4%; in the experiment with NCI-H226 lung it was 82.1%; with NCI-H322M lung it was 90.4%; in the experiment on HOP-62 NSCLC, 88.4%; in the experiment on NCI-H460 lung, 89.7%; in the experiment on HOP-92 NSCLC it was 71%. In addition, the growth in the experiment with NCI-H522 lung is 73.4%; in the experiment with A549/ATCC NSCLC, 74%; with 786-0 renal, 84.7%; with COLO 205 colon it was 85.1%; with DU-145 prostate, 108%; with K-562 leukemia it was 78.3%. Moreover, the growth in the experiment with MALME-3M melanoma is 76.4%; with MDA-MB-231 breast, 80.8%; in the experiment on RXF 393 renal it was 74.6%; with SF-268 CNS, 93.5%; in the experiment on SF-295 CNS it was 70.3%; with SF-539 CNS, 102%. In addition, the growth is 81.6% in the experiment on UACC-257 melanoma and 89.4% in the experiment on M14 melanoma.
